What follows are compounds tested on wheat germ agglutinin (Triticum aestivum), Alexa647-labelled (assay: Alexa647-WGA lectin binding to printed small molecules – biochemical, small-molecule microarray, 635/667 nm fluorescence, artefact control for SMM control-protein annotation, profiling panel (AID 1140;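 further: score merges 667 nm feature emission with signal to noise over triplicate slides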)). Conditions: WGA-A647 binding, 635 nm fluorescence, higher = more signal.
`CCN1C(=O)[C@@H]2[C@H]3C(=CC[C@@H]2C1=O)C1(OCCCO1)[C@H]1O[C@H]1[C@H]3O` gave a composite z-score of 0.692. For `CCOC(=O)[C@H](Cc1ccccc1)NC(=O)CCC1CC(OC(=O)NCCc2ccc(F)cc2)CC2(CCCC(COC(=O)NCCc3ccccc3OC)O2)O1` (stereo partly drawn), the composite z-score was 0.441. Compound `CCOC(=O)NN=C1C[C@@H](O)[C@@H](O)[C@@H]2[C@@H]3C(=O)N(c4cccc(Oc5ccccc5)c4)C(=O)[C@@H]3CC[C@H]12` has a composite z-score of 0.01. `CCCCC#C[C@@H]1C=C[C@H](Oc2ccc(C(=O)OC)cc2)[C@@H](COC(=O)OCC)O1` showed a composite z-score of 0.276. With `CCCNC(=O)OC[C@H]1O[C@H](CCON=C(C)CCN2CCc3nc(CC)c(CC)cc3C2)C=C[C@@H]1Oc1ccc(OC)cc1` the composite z-score was 0.316. Work on `CCC1=NOC(CCC2CC(OC(=O)NCc3cccc4c3OCO4)CC3(CCCC(COC(=O)NCCc4ccccc4OC)O3)O2)C1` (stereo not drawn) yielded a composite z-score of 0.703. `CO[C@@H]1COC(=O)CC=C[C@H](C)[C@H](OC)COC(=O)[C@H](C)NC(=O)CC=C[C@H]1C` showed a composite z-score of -0.54. For `C#CCCCON=C1C[C@@H](O)[C@@H](O)[C@@H]2[C@@H]3C(=O)N(C(C)(C)C)C(=O)[C@@H]3CC[C@H]12`, the composite z-score was 0.903. Work on `CCOC(=O)[C@H](Cc1ccccc1)NC(=O)CCC1CC(OC(=O)NCc2ccc3c(c2)OCO3)CC2(CCCC(COC(=O)NCCC(C)C)O2)O1` (stereo partly drawn) yielded a composite z-score of 0.531. For `COC(=O)CC=C[C@@H](C)[C@@H](C=NO[C@H](C)c1cn([C@H](CO)Cc2ccccc2)nn1)NS(=O)(=O)c1ccc(C)cc1`, the composite z-score was 0.645. For `CCN1C(=O)[C@H]2[C@H]3[C@H](O)[C@H](O)CC(=O)[C@@H]3CC[C@H]2C1=O`, the composite z-score was 0.187. With `CCO[C@H](c1cc(OC)cc([N+](=O)[O-])c1OC)[C@H](C)C=CCC(=O)OC` the composite z-score was 0.0356. `COC(=O)[C@H](C)NC(=O)CCC1CC(OC(=O)NCCc2ccc(F)cc2)CC2(CCCC(COC(=O)NCc3cccc(C(F)(F)F)c3)O2)O1` (stereo partly drawn) was tested, and the composite z-score was 0.0337. Compound `CCOC(=O)[C@H](CC(C)C)NC(=O)CCC1CC(OC(=O)NCc2ccc3c(c2)OCO3)CC2(CCCC(COC(=O)NCc3cccc(C(F)(F)F)c3)O2)O1` (stereo partly drawn) has a composite z-score of 0.144. In the case of `COC(=O)[C@H](C)NC(=O)CCC1CC(OC(=O)NCc2ccc3c(c2)OCO3)CC2(CCCC(COC(=O)NCc3cccc(C(F)(F)F)c3)O2)O1` (stereo partly drawn), the composite z-score is reported as 0.613. `C[C@@H](c1ccccc1)N1C(=O)[C@H]2[C@H]3[C@H](O)[C@H](O)CC(=NO[C@@H]4O[C@H](CO)[C@@H](O)[C@H](O)[C@H]4O)[C@H]3CC[C@H]2C1=O` gave a composite z-score of 0.0795. Work on `CCc1cc2c(nc1CC)CCN(CCC(C)=NO[C@H](C)c1cn([C@H](CO)Cc3ccccc3)nn1)C2` yielded a composite z-score of 0.55. `O=C1C[C@@H](O)[C@@H](O)[C@@H]2[C@@H]3C(=O)N(Cc4ccccc4)C(=O)[C@@H]3CC[C@@H]12` was tested, and the composite z-score was 0.0697. For `COc1ccc(O[C@H]2C=C[C@@H](c3ccccc3)O[C@@H]2CON=CC[C@@H]2C=C[C@H](OC(C)=O)[C@@H](COC(C)=O)O2)cc1`, the composite z-score was 0.807. Compound `Cc1ccc(S(=O)(=O)n2c3ccccc3c3nnc(C(=O)c4ccccc4)nc32)cc1` has a composite z-score of -0.218. With `CCCNC(=O)OC[C@H]1O[C@H](CCON=C(C)CCC(=O)OC[C@H]2O[C@H](c3ccccc3)C=C[C@@H]2Oc2ccc(OC)cc2)C=C[C@@H]1Oc1ccc(OC)cc1` the composite z-score was 0.619. For `COC(=O)CC=C[C@@H](C)[C@H](OCc1cccc(-c2ccccc2)c1)C1CCCCC1`, the composite z-score was 0.534. `O=C(NN=C1C[C@@H](O)[C@@H](O)[C@@H]2[C@@H]3C(=O)N(Cc4ccccc4)C(=O)[C@@H]3CC[C@@H]12)OCc1ccccc1` showed a composite z-score of -0.148. With `COc1ccc(COC(=O)NN=C2C[C@@H](O)[C@@H](O)[C@@H]3[C@@H]4C(=O)N(Cc5ccccc5)C(=O)[C@@H]4CC[C@H]23)cc1` the composite z-score was 0.266. `COc1ccc(O[C@H]2C=C[C@@H](c3ccccc3)O[C@@H]2CON=C(C)CCC(=O)OC[C@H]2O[C@H](c3ccccc3)C=C[C@@H]2Oc2ccc(OC)cc2)cc1` gave a composite z-score of -1.13. Work on `CCCNC(=O)OC[C@H]1O[C@H](CCON=Cc2ccc(C(=O)N3[C@H](c4ccc(C)cc4)[C@@H](C)CC[C@H]3C(=O)OC)cc2)C=C[C@@H]1Oc1ccc(OC)cc1` yielded a composite z-score of 0.236. Compound `CCOC(=O)CCN1C(=O)[C@H]2[C@H]3[C@H](O)[C@H](O)CC(=NNC(=O)OCc4ccccc4)[C@@H]3CC[C@H]2C1=O` has a composite z-score of 0.304. In the case of `C[C@@H](c1ccccc1)N1C(=O)[C@H]2[C@H]3[C@H](O)[C@H](O)CC(=NOCc4ccccc4)[C@H]3CC[C@H]2C1=O`, the composite z-score is reported as 0.0559.

Source: PubChem BioAssay
